VACV Venus inh – vaccinia inhibition (Venus reporter). Potency, µM (titrated, usually from 36.5 µM), for inactives: at the highest dose activity change, negative = inhibition, usual class: inhibitors. Vaccinia virus Venus reporter expression, fluorescence. actives 0.46% (n = 330,000); calls by dose curve; tested in A549 cells; note: nearly all actives have a fitted effect of over 30% in size
Vaccinia mCherry – inhibitors of vaccinia virus infection (mCherry reporter signal); actives 0.63% (n = 310,000); Vaccinia virus mCherry reporter infection, fluorescence; Potency, µM (titrated, usually from 36.5 µM), for the others: at the top dose activity change, negative = inhibition, hits mostly inhibitors; calls by dose curve; tested in A549 cells; note: nearly all actives have a fitted effect of over 35% in size
Pf growth 96h – P. falciparum growth inhibition at 96 hours. P. falciparum luciferase reporter growth, 96 h. Potency, µM (top dose mostly 28.7 µM), inactives show at the highest dose activity change, negative = inhibition, usual class: inhibitors. actives 6.9% (n = 320,000). AID 504834
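Cell-based qHTS: luciferase-tagged P. falciparum in erythrocytes (2% hematocrit, 0.05% parasitemia final) incubated with compounds for 96 hours, 37 C, 5% CO2; luciferase detection reagent then added and luminescence measured.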
Pf growth 48h – inhibits P. falciparum growth in the first generation, 48 h; P. falciparum luciferase growth in erythrocytes, 48 h; Potency, µM (series often up to 28.7 µM), for inactives: at the highest dose activity change, negative = inhibition, most hits filed as inhibitors; actives 5.9% (n = 310,000)
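Parasite viability was followed by luminescence of a genomically integrated firefly luciferase. Cultures held 0.1% parasitemia at 2% hematocrit (final), incubated under 5% CO2 at 37 C.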
AMA1 RON2 block – disrupts binding of P. falciparum AMA1 to RON2. AlphaScreen AMA1-biotinylated RON2 peptide binding. Potency, µM (series often up to 58.2 µM), for the others: top-dose activity change, negative = inhibition, hits mostly inhibitors. actives 0.2% (n = 360,000);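 note: 0% = vehicle wells and -100% = peptide control; nearly all actives have a fitted effect of over 45% in size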
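AMA1 (3D7) with his tag at 25 nM final met compounds first, then biotinylated RON2 peptide at 25 nM; detection used donor plus acceptor beads, 10 µg/mL apiece, read by AlphaScreen after 30 min at room temperature.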
An asterisk follows results filed as active; i = inactive; ? = inconclusive; . = not tested or not shown; [ ] = dose if it differs, or a comment. In the library only some 8.7% were active in any assay of this set; here they are far more common. Unless noted, calls come from the whole dose curve; as a rule, active = well fitted curve in the direction sought with a large enough effect; inconclusive = small, poorly fitted or top-dose-only effect, or another doubt; inactive = no such curve, though single readings can be large; an effect the other way counts as inactive or inconclusive. Unless noted, % is set by controls: 0 for no effect and ±100 for the full control effect; potency is the fitted concentration of half-maximal effect.

SMILES | VACV Venus inh | Vaccinia mCherry | Pf growth 96h | Pf growth 48h | AMA1 RON2 block
Cc1cc(NC2CCCCC2)nc(NCc2ccccc2)n1 | . | . | 1.5µM* | 1.9µM* | -2%
CCCN(CCC)C(=O)C1CCN(c2ccc(S(=O)(=O)N3CCOCC3)cc2[N+](=O)[O-])CC1 | -19% | -28% | 5.2µM* | ? | -9%
O=C(CSc1nnc2scc(-c3ccccc3)n12)c1ccc2c(c1)OCCO2 | . | . | 2.1µM* | . | -1%
CCc1ccc(CNC(=O)c2cnc3sc(N4CCOCC4)nn3c2=O)cc1 | -5% | -10% | . | . | .
COc1ccc(NC(=O)C(NC(=O)CC2NC(=O)NC2=O)c2ccccc2)cc1 (stereo not drawn) | -2% | -13% | -14% | 26% | -11%
NC1=NC[C@H](CC2CCCCC2)N1CCc1cc(C(F)(F)F)cc(C(F)(F)F)c1 | 10µM* | ? | 2.3µM* | 2.9µM* | 5%
COc1ccccc1NC(=O)NNC(=O)COc1ccc2ccccc2c1 | . | . | -8% | 7% | 126%
Cc1cccc(NC(=O)/C=C/c2ccc([N+](=O)[O-])s2)c1 | -3% | -22% | 2.6µM* | ? | -14%
COc1ccc2nc(SCC(O)c3cccc(Br)c3)[nH]c2c1 (stereo not drawn) | -15% | i | . | . | .
Cc1cccc([C@@H]2[C@@H]3C(=O)N(Cc4ccccc4)C(=O)[C@@H]3[C@]3(Cc4ccc(Cl)cc4)C(=O)N(c4ccccc4)C(=O)N23)c1 | -19% | i | ? | ? | 9%
CCCNC(=O)COc1coc(CN2CCN(c3ccccc3)CC2)cc1=O | . | . | ? | 11% | -3%
Cc1cc(C)n(CC(=O)N2c3ccccc3Sc3ccc(C(F)(F)F)cc32)n1 | -9% | ? | ? | 10µM* | -14%
CCc1ccc(NC(=O)CSc2nc3ccsc3c(=O)n2CCC(=O)O)cc1 | . | . | 7.4µM* | 12% | -7%
Cc1cccc(C)c1NC(=O)CN1CCC(Cc2ccccc2)CC1 | 7% | 52% | . | . | 3%
COc1ccc(Cl)cc1NC(=O)NC(C)C | . | . | -40%[5.75 µM] | 2% | -4%
CC(=O)NCCC(=O)Nc1sc2c(c1-c1nc3ccccc3[nH]1)CCCC2 | -23% | -15%[1.46 µM] | ? | ? | 40%
O=C(CN1CCC(NC(=O)Cc2ccccc2)CC1)Nc1cccc2ccccc12 | -4% | -11% | 8.3µM* | ? | 3%
Fc1ccc(NC(=S)NC2CC3CCCC(C2)N3Cc2cccs2)cc1 (stereo not drawn) | -9% | -11% | 2% | ? | -8%
CN(C)CCNC(=O)c1ccc(Sc2ccc(Br)cc2)c([N+](=O)[O-])c1 | ? | 10µM* | -28% | ? | -20%
CC(C)C[C@H](NC(=O)c1[nH]cnc1C(=O)N[C@@H](Cc1ccccc1)C(=O)OC(C)(C)C)C(=O)OC(C)(C)C | ? | ? | ? | 9.3µM* | 90%
N#C/C(=C/c1cn(-c2ccccc2)nc1-c1cccc(OCc2ccc(F)cc2)c1)C(=O)NCCCn1ccnc1 | ? | -24% | 2.1µM* | 3.7µM* | 9%
Cc1ccc2c(/C=C/c3c[nH]c4ccccc34)ccnc2c1C | 18% | -15% | . | . | .
CCOC(=O)c1c(NC(=O)CSc2nc3ccc(C)cc3[nH]2)sc2c1CC(C)(C)NC2(C)C | ? | -25% | 4.7µM* | 4.7µM* | -6%
CCc1nc2ccccc2nc1N1CCN(S(=O)(=O)c2ccccc2)CC1 | 15% | -1% | 15µM* | ? | -11%
Cc1ccc(Cn2nc(C)c(C(=O)N3CCN(S(=O)(=O)/C=C/c4ccccc4)CC3)c2C)cc1 | . | . | 3.3µM* | 6.6µM* | -18%
SMILES | VACV Venus inh | Vaccinia mCherry | Pf growth 96h | Pf growth 48h | AMA1 RON2 block
CCOC(=O)CN(Cc1ccccc1)C(C(=O)NC1CCCCC1)c1ccc(OC)cc1 (stereo not drawn) | -18% | -20% | . | . | .
COc1ccc(-n2cc(-c3ccccc3)c3c(N4CCCC(C)C4)ncnc32)cc1 (stereo not drawn) | -4% | -7% | . | . | .
O=C(NC1CCN(c2ncccn2)CC1)c1ccccc1Cl | . | . | 10µM* | -10% | 0%
Oc1ccccc1/C=N/Nc1nc2ccccc2o1 | ? | ? | 2.1µM* | 2.6µM* | 121%
O=C(c1ccco1)[C@@H]1[C@@H]2C(=O)N(c3ccccc3)C(=O)[C@@H]2C2c3ccccc3C=CN21 (stereo partly drawn) | 12% | -8% | 4.7µM* | -4% | 0%
COc1cc(C(C)=O)ccc1OCC(=O)Nc1ccc(Cl)c(S(=O)(=O)N2CCOCC2)c1 | . | . | 2.1µM* | 4.1µM* | -2%
CCCCn1c(N)c(N(Cc2ccccc2OC)C(=O)COc2ccccc2OC)c(=O)[nH]c1=O | -16% | -21% | ? | ? | 4%
COCCn1c(C)cc(O)c(C(c2cccc(F)c2)N2CCN(c3ccccc3)CC2)c1=O (stereo not drawn) | -10% | -13% | . | . | .
CCCN1C(=O)c2ccccc2NC1c1cc(OC)c(OC)c(OC)c1 (stereo not drawn) | -7% | -9% | 3% | ? | 0%
CCc1ccccc1NC(=O)CN(c1ccccc1OC)S(=O)(=O)c1ccc(C)cc1 | -6% | -7% | . | . | .
Cc1nn(-c2ccccc2)c(N2CCCC2)c1/C=N/NC(=O)C1CC1 | 2% | -12% | 12µM* | 10µM* | -1%
COc1ccc(OCC(=O)NC2CCCN(Cc3ccc(Cl)cc3)C2)cc1 (stereo not drawn) | . | . | ? | 13µM* | 0%
COc1ccc(/C(O)=C/C(=O)C(=O)Nc2c(C)n(C)n(-c3ccccc3)c2=O)cc1 | . | . | 7.4µM* | 26% | ?
c1ccc(-c2ccc(CN3C[C@@H]4C(c5ccccc5)C5(c6ccccc6)CC4(C5)[C@H]3c3ccccc3)cc2)cc1 (stereo partly drawn) | 10% | -25% | ? | -4% | -3%
S=C(NC1CCCCC1)N1CCN(c2ncccn2)CC1 | . | . | 10% | -15% | 11%
Nc1ccc2c(c1)Cc1cc(N)c(Br)cc1-2 | 4% | i | . | . | ?
Cc1c(NC(=O)Nc2ccccc2C(F)(F)F)sc2nc3n(c(=O)c12)CCC(C)CC3 (stereo not drawn) | -10% | -17% | . | . | .
CCCCn1c(=O)n(CC(=O)Nc2ccc(OC)c(Cl)c2)c(=O)c2c1nc(CO)n2CCC | -11% | -27% | . | 10µM* | 3%
COc1ccc(C2Nc3ccccc3C(=O)N2Cc2ccccc2)cc1COc1ccc([N+](=O)[O-])cc1 (stereo not drawn) | 7% | 28% | . | . | .
C[C@@H](NCCCc1cccc(C(F)(F)F)c1)c1cccc2ccccc12 | ? | -28% | 12µM* | 7.6µM* | .
Cc1cc(-c2nn3c(-c4ccccc4)nnc3s2)c2ccccc2n1 | . | . | 26% | ? | -4%
Cc1nn(CC(O)CN2c3ccccc3Sc3ccccc32)c(C)c1Br (stereo not drawn) | ? | ? | 2.6µM* | . | ?
CCN(CC)c1ccc(N=Cc2c(O)[nH]c(=O)[nH]c2=O)cc1 | . | . | -75% | ? | -30%
COc1cccc(N(C(=O)Cn2nnc(-c3ccc(C)o3)n2)C(C(=O)NC(C)(C)C)c2cccs2)c1 (stereo not drawn) | . | . | -19% | 13µM* | 19%

Bioassay records as filed in PubChem BioAssay.
